# Source: PubChem (National Center for Advancing Translational Sciences (NCATS))
# Most compounds without a hit are left out; they make up all but 19% or so of the library.
# Pf growth 48h = inhibits P. falciparum growth in the first generation, 48 h; P. falciparum luciferase growth in erythrocytes, 48 h; Potency, µM (titrated, usually from 28.7 µM), actives largely listed as inhibitors; 310,000 tested, 5.9% active; AID 504832
#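 Luciferase-expressing P. falciparum in infected erythrocytes (2% hematocrit, 0.1% parasitemia final) in RPMI 1640/0.5% Albumax were exposed to compound for 48 hours at 37 C, 5% CO2; growth read as luminescence.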
# Lassa entry inh = blocks Lassa virus binding to or entry into cells; Lassa virus pseudotype entry inhibition, cell reporter; Potency, µM (titrated, usually from 37.9 µM), usual class: inhibitors; 300,000 tested, 1.2% active; calls by dose curve; tested in HEK293 cells; also: nearly all actives have a fitted effect of over 50% in size
# Shiga toxin inh = blocks Shiga toxin action in Vero cells; 290,000 tested, 9.2% active; inhibition, % at 38.7 µM; AID 2315; Vero cells, Shiga toxin protein synthesis inhibition reporter; in the data active = inhibition mostly above about 28%, no sharp cut-off; inactive = mostly below about 43%
# CHX counter = counter-screen hit for Shiga toxin inhibitors, cycloheximide | cell reporter, cycloheximide protein synthesis inhibition counterscreen | max response, % | 300,000 tested, 12% active | AID 2314; in the data active = max response mostly above about 13%, no sharp cut-off; inactive = mostly below about 14%; also: read at 38.3 µM for the half of the compounds with a filed dose
# Pf growth 96h = inhibits malaria parasite growth, 96 h | P. falciparum luciferase reporter growth, 96 h | Potency, µM (titrated, usually from 28.7 µM), usual class: inhibitors | 320,000 tested, 6.9% active | AID 504834
#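 Delayed-death screen, second-generation endpoint: infected erythrocytes, 2% hematocrit, 0.05% parasitemia final; 96 hours at 37 C, 5% CO2; luciferase detection reagent; luminescence decrease equals reduced growth.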
# Marburg entry inh = Marburg virus entry inhibition; Marburg virus pseudotyped entry inhibition, cell reporter; Potency, µM (doses to about 37.8 µM), hits mostly inhibitors; 300,000 tested, 1.8% active; calls by dose curve; tested in HEK293 cells
# Numbers stand for hits; - = inactive; ? = inconclusive; . = no result shown; [ ] = another dose, or the depositor's remark. Unless noted, calls follow the shape of the dose curve; as a rule, active = well fitted inhibition curve with a large enough effect; inconclusive = small, poorly fitted or top-dose-only effect, or another doubt; inactive = no such curve, though single readings can be large or run the other way.
SMILES,Pf growth 48h,Lassa entry inh,Shiga toxin inh,CHX counter,Pf growth 96h,Marburg entry inh
O=C(COc1ccccc1)NCCSCc1ccccc1Cl,-,-,47.9,41.7,-,-
COC(=O)c1ccc(N2C(=O)CC(SCCN)C2=O)cc1 (stereo unspecified),-,-,54,42,-,?
COc1ccc(C(=O)Nc2ccnn2C2CCN(C(=O)c3cnsn3)CC2)cc1,-,-,-,20,-,-
COc1ccc2nc(C)cc(SCC(=O)N/N=C/c3ccc(O)c(O)c3)c2c1,-,-,-,-,-,?
CCOC(=O)C1(CC2CCCCO2)CCN(C(=O)Nc2ccc(C(=O)OC)cc2)CC1 (stereo unspecified),?,.,-,-,-,.
Clc1ccc(-c2csc3ncnc(Cl)c23)cc1,?,-,-,-,?,-
O=C1c2ccccc2C(Nc2cccnc2)N1Cc1ccc2c(c1)OCO2 (stereo unspecified),-,-,-,-,1.5µM,-
Cc1cc(N2CCOCC2)nc2ccc(Cl)cc12,-,-,62,41,-,?
O=C(CN1CCCCCCC1)N/N=C/c1ccc([N+](=O)[O-])o1,?,?,-,-,-,?
Cc1ccc(NC(=O)c2ccc(CSc3ccccn3)cc2)cc1,-,?,81.9,30.5,-,?
COc1ccc(C(C)=O)cc1CSc1nc2ccccc2c(=O)n1-c1ccccc1C,12µM,?,-,-,2.3µM,?
O=C(N/N=C/c1cc([N+](=O)[O-])ccc1O)Nc1ccccc1,?,-,-,-,-,?
CC1=C(C(=O)OCC2CCCO2)C(c2ccccc2Cl)NC(=O)N1 (stereo unspecified),-,-,-,-,-,-
S=C(NN=C(c1ccccc1)c1ccccn1)N(Cc1ccccn1)Cc1ccccn1,.,?,.,.,.,0.631µM
CC(=O)Nc1ccc(Nc2ncnc3c2cnn3-c2cccc(C)c2)cc1,-,-,55,33,-,-
C=CCn1c(C)cc(C(=O)Cn2c(C(C)O)nc3ccccc32)c1C (stereo unspecified),?,-,-,-,-,-
COc1cccc(C(=O)Nc2cc(C)on2)c1OC,-,?,76,49,-,?
O/N=C/c1cn(-c2ccc(Cl)cc2)nn1,-,?,-,37,-,?
COc1ccc(C)cc1NC(=O)c1cccc(C(=O)Nc2cc(C)ccc2OC)n1,-,-,-,-,-,-
Cc1nnc(SCC(=O)Nc2c(Cl)cccc2Cl)[nH]c1=O,-,.,-,-,?,.
CCc1cccc(NC(=O)CN2C(=O)COc3ccc(S(=O)(=O)Nc4ccccc4)cc32)c1,.,-,.,.,.,.
CC(C)(C)OC(=O)NCCCCCNC(=O)c1[nH]cnc1C(=O)Nc1ccc(Cl)cc1,10µM,.,.,.,?,.
COc1ccccc1C(=O)Nc1ccnn1C1CCN(C(=O)c2ccoc2C)CC1,-,-,-,15,?,-
CCCC(C)c1nnc(NC(=O)C2CCCO2)s1 (stereo unspecified),-,-,35.2,40.0,-,-
CC1=C(C(=O)Nc2ccccc2)C(c2ccc(C)o2)n2c(s/c(=C/c3ccccc3)c2=O)=N1 (stereo unspecified),.,-,-,-,?,?
SMILES,Pf growth 48h,Lassa entry inh,Shiga toxin inh,CHX counter,Pf growth 96h,Marburg entry inh
Cc1c(C(=O)N2CCOCC2)sc2ncn(CC(=O)N3CCC(C)CC3)c(=O)c12,-,-,-,-,?,-
C#CCNC(=O)C1=C[C@H](C2CCCCC2)C[C@H](OCCCCO)O1,?,.,-,-,?,.
COCCNC(=S)N/N=C(\C)c1ccccc1OC,?,-,-,-,?,-
O=C(Cc1cccc(NC(=O)C2CCCN(C(=O)C3CCCCC3)C2)c1)Nc1cccc(C(=O)N2CCCC2)c1 (stereo unspecified),4.15µM,.,.,.,?,.
COc1ccc(NS(=O)(=O)c2c(C)[nH]c(=O)[nH]c2=O)cc1OC,-,.,-,-,-,.
Cn1cccc1-c1cc(C(=O)N/N=C/c2ccc(Cl)cc2)[nH]n1,-,?,-,-,-,?
O=C1c2cccc3cccc(c23)C(=O)N1OS(=O)(=O)c1ccccc1,?,-,-,-,-,-
COc1ccc(N2C(=O)c3ccccc3C2=O)cc1,-,?,54.8,18.9,?,-
Nc1nnc(-c2ccncc2)s1,-,-,-,-,-,-
Cc1cccc(NC(=O)c2ccc(C(=O)Nc3cccc(C)c3C)cc2)c1C,.,-,.,.,.,.
OC(CNCc1ccc(-c2ccccc2)cc1)c1ccccc1 (stereo unspecified),?,?,-,-,-,?
O=C(OCc1ccc(F)cc1)c1cc2ccccc2cc1O,-,.,-,8.6,?,.
Cc1[nH]c(C)c(S(=O)(=O)Nc2cccc(Cl)c2C)c1C(=O)N1CCCCC1,-,-,-,-,-,-
COc1ccc(C(CNC(=O)c2cc(S(=O)(=O)N3CCCCC3)ccc2C)N2CCCC2)cc1 (stereo unspecified),.,-,.,.,.,?
O=C(O)c1cc(-n2[nH]c(=O)c3ccccc3c2=O)ccc1Cl,-,-,148,44,-,?
Cc1cc2oc(=O)cc(CN3CCCCC3)c2cc1O,-,.,-,27,-,.
S=C(Nc1cccc(Cl)c1)Nc1cccc2cnccc12,-,-,56,47,4.1µM,-
COc1ccc(CN2CCC(CO)(CCOc3ccccc3)CC2)c(OC)c1C,3.7µM,?,-,-,-,?
CC1=C(C(=O)Nc2ccccc2)C(c2cc(CN3CCOCC3)cs2)C2=C(CCCC2=O)N1 (stereo unspecified),-,-,-,-,-,-
Cc1c(C(=O)N(C)C2CCCCC2)sc2nc3ccc(N)cc3n12,.,.,43,31,.,.
Cc1ccccc1NC(=S)NC(NC(=O)c1ccccc1C)C(Cl)(Cl)Cl (stereo unspecified),?,?,-,-,2.6µM,?
CNC(=O)Oc1ccc(-c2cn3cc(C)ccc3n2)cc1,-,0.316µM,-,-,?,0.651µM
CC(C)(Oc1ccc(-c2ccco2)cc1)C(=O)O,-,.,-,-,.,-
COc1ccc(S(=O)(=O)Nc2ccc3oc(C)c(C(=O)O)c3c2)cc1,.,.,-,-,-,-
CCc1cccc(NC(=O)c2cccc(S(=O)(=O)N3CCN(C)CC3)c2)c1,-,-,-,-,-,-
SMILES,Pf growth 48h,Lassa entry inh,Shiga toxin inh,CHX counter,Pf growth 96h,Marburg entry inh
CCOCCCNC(=S)Nc1ccc2nc(N3CCOCC3)cc(C)c2c1,-,.,-,-,15µM,.
C/C(CC(=O)N1CCN(C=O)CC1)=N\NC(=O)c1ccc(Cl)cc1,-,-,-,11,?,-
CCCOc1ccc(CC2CCC(=O)NC2=O)cc1 (stereo unspecified),-,.,-,-,-,.
COc1ccc2c(=O)c3ccccc3oc2c1,-,.,42,33,-,.
COC(=O)c1ccccc1NC(=O)Cn1nnc(-c2ccc(OC)cc2)n1,-,?,-,-,0.59µM,?
C/C(=N\NC(=S)NC1CCCCC1)c1ccc(C#N)cc1,-,-,-,-,-,-
Cc1cc(C)n(C(=O)CNc2cccc(Cl)c2C)n1,-,-,-,-,.,-
CC(C)NC(=O)C1CCN(C(=O)c2cc3sccc3n2Cc2ccc(F)cc2)CC1,.,?,-,-,.,8.2µM
CCn1c(NC(=O)c2ccco2)c(-c2ccccc2Cl)c(=O)c2ccccc21,-,-,-,-,-,-
O=C(c1ccccc1)c1ccncc1,-,-,-,-,?,-
